Results filed as inconclusive are left out. Values without a mark were called inactive. Active and inactive are the calls of the source. Calls follow the shape of the dose curve; as a rule, active = well fitted cell-killing curve with a large enough effect; inconclusive = small, poorly fitted or top-dose-only effect; inactive = flat fitted curve, though single readings scatter.
Test: qHTS of pediatric cancer cell lines to identify multiple opportunities for drug repurposing: Primary screen for Rh18 cells (AID 1347102); also: nearly all actives have a fitted effect of over 65% in size
Details: Rh18 rhabdomyosarcoma viability, CellTiter-Glo luminescence, 48 h; series mostly up to 46 µM; activity change, negative = cytotoxic: at the top concentration
Text: Drug repurposing or repositioning has been offered as a strategy for drug development in oncology programs. This approach has special potential for childhood cancers and other rare or orphan diseases, where the expected return on new drug development has been a disincentive to pharmaceuticals.
In this project we exploit the poly-pharmacology of drugs to discover new indications via phenotypic screening of a panel of 19 well-characterized cell lines derived from solid tumors seen in children and adolescents. The goal is to identify approved drugs with previously unrecognized anticancer properties that has the potential to reveal new mechanisms and biological processes involved in carcinogenesis or drug resistance. We employed a titration-based paradigm (quantitative high-throughput screening or qHTS), where all compounds were tested at multiple concentrations for their effect on cell viability. Concentration-response curves (CRCs) were derived directly from the primary screen, and both potency and efficacy values were used to identify compounds with robust bioactivity profiles. We screened the NIH Chemical Genomics Center (NCGC) Pharmaceutical Collection (NPC) and Mechanism Interrogation Plate (MIPE) small molecule collections of approved and investigational compounds against these cell lines; and measured metabolically active cells after 48 hours of compound treatment as a proxy for cell viability.
Assay Submitter: Nathalia J. Martinez, National Center for Advancing Translational Sciences, National Institutes of Health, Rockville, MD, USA; email: natalia.martinez@nih.gov
[1] Shen, M et al. Quantitative high-throughput phenotypic screening of pediatric cancer cell lines identifies multiple opportunities for drug repurposing. Oncotarget 2017 Dec 19;9(4):4758-4772. PMID 29435139.
The cells were obtained from University of North Carolina (UNC), Pediatric Preclinical Testing Program (PPT), and Coriell Institute (CI).
qHTS cell viability assay:
Cells were assayed in growth media at a density of 500-1,000 cells/well. Five microliters of cells were dispensed into 1,536-well, white, solid-bottom, TC-treated plates (Greiner Bio One) using a multidrop dispenser and incubated at 37 degrees C, 5% CO2, under a humidified atmosphere for 5 hours. Twenty-three nanoliters of compounds and controls (neutral control DMSO or positive control bortezomib at final concentration of 2.3 µM) were subsequently transferred by Kalypsys pintool. For primary screens, the MIPE collection was tested at 11-point dilutions (final concentrations range from 0.78 nM to 46 µM) and the NPC collection at 8-point dilutions (final concentrations range from 0.59 nM to 46 µM). Compounds tested in follow-up screens were assayed at 11-point dilutions. Cells were incubated for 48 hours, followed by addition of 3 µL of CellTiter-Glo (Promega). After a 15 min incubation at room temperature, samples were analyzed for luminescence intensity using a ViewLux High-throughput CCD imager equipped with clear filters.
% is scaled to controls: 0 for no effect and ±100 for the full control effect; potency is read from the fitted curve at half-maximal effect.

Row | SMILES | activity change, negative = cytotoxic | Potency
1 | CC(C)(C)C(=O)NCCCC(=O)O | 8.86% | 
2 | Cc1cc(CC(=O)O)n(C)c1C(=O)c1ccc(Cl)cc1 | 19.2% | 
3 | O=c1cc[nH]c(=S)[nH]1 | 7.08% | 
4 | NC(=O)c1ncn([C@@H]2O[C@H](CO)[C@@H](O)[C@H]2O)n1 | 2.97% | 
5 | COC(=O)C1=C(C)NC(C)=C(C(=O)OC)C1c1ccccc1[N+](=O)[O-] | -6.42% | 
6 | COc1ccc2[nH]c(S(=O)Cc3ncc(C)c(OC)c3C)nc2n1 (stereo not given) | 13.5% | 
7 | CSc1ccc2c(c1)N(CCC1CCCCN1C)c1ccccc1S2 (stereo not given) |  | 16.8 µM (active)
8 | NC(=O)c1ncn([C@@H]2O[C@H](CO)[C@@H](O)[C@H]2O)c1N | 24.5% | 
9 | Nc1ncnc2c1ncn2[C@@H]1O[C@H](CO)[C@@H](O)[C@H]1O | -8.99% | 
10 | C[C@H](N)[C@H](O)c1cccc(O)c1 | 6.84% | 
11 | O=C(O)c1ccccc1-c1ccc(C(F)(F)F)cc1 | 6.61% | 
12 | NC(=O)N/N=C/c1ccc([N+](=O)[O-])o1 |  | inactive
13 | NC1[C@H]2CN(c3nc4c(cc3F)c(=O)c(C(=O)O)cn4-c3ccc(F)cc3F)C[C@@H]12 (stereo not given in full) | 1.94% | 
14 | CCOc1ccc2ccccc2c1C(=O)N[C@@H]1C(=O)N2[C@@H]1SC(C)(C)[C@@H]2C(=O)O | 8.61% | 
15 | CCCCOc1cc(C(=O)OCCN(CC)CC)ccc1N | -1.37% | 
16 | COc1cc2[nH]c(=O)[nH]c(=O)c2cc1OC | 14.8% | 
17 | CCN(CC)CCSC(=O)C(c1ccccc1)c1ccccc1 | -19.4% | 
18 | CC(=O)c1ccc2c(c1)N(CCCN(C)C)c1ccccc1S2 | -19% | 
19 | [Cl][In]([Cl])[Cl] | 34% [at 92.7 µM] | 
20 | NC(N)=NCCC[C@H](N)C(=O)O | 15.1% [at 4.84 µM] | 

Row | SMILES | activity change, negative = cytotoxic | Potency
21 | CC1(C)S[C@@H]2[C@H](NC(=O)Cc3ccccc3)C(=O)N2[C@H]1C(=O)O (tested in a mixture with another compound) | 16.5% | 
22 | NS(=O)(=O)c1cc2c(cc1Cl)NC(CSCc1ccccc1)=NS2(=O)=O | -3.09% | 
23 | CC1=C(CC(=O)O)c2cc(F)ccc2/C1=C\c1ccc(S(C)=O)cc1 (stereo not given) | 8.69% | 
24 | CS(=O)(=O)c1ccc([C@@H](O)[C@@H](CF)NC(=O)C(Cl)Cl)cc1 | 7.05% | 
25 | CCCCCCCCCCCCCCCCCCOCC(O)CO (stereo not given) | 11.3% | 
26 | CC1(C)Oc2ccc(C#N)cc2[C@@H](N2CCCC2=O)[C@@H]1O | 10.5% | 
27 | COCCOC(=O)C1=C(C)NC(C)=C(C(=O)OC/C=C/c2ccccc2)C1c1cccc([N+](=O)[O-])c1 (stereo not given) | -23.6% | 
28 | O=c1[nH]cnc2c1ncn2[C@@H]1O[C@H](CO)[C@@H](O)[C@H]1O | 14.9% | 
29 | CCCCN1CCCC[C@H]1C(=O)Nc1c(C)cccc1C | -19% | 
30 | Nc1ccc(S(=O)(=O)Nc2ccccc2)cc1 | 8.49% | 
31 | C[C@]12C[C@H](O)[C@H]3[C@@H](CCC4=CC(=O)CC[C@@]43C)[C@@H]1CC[C@@H]2C(=O)CO | 11.6% | 
32 | N[C@H](C(=O)O)c1ccc(O)cc1 | 18.9% [at 16.1 µM] | 
33 | OC[C@H]1O[C@@H](O[C@@H]2[C@@H](CO)O[C@](O)(CO)[C@H]2O)[C@H](O)[C@@H](O)[C@H]1O | 8.48% | 
34 | CC1=C(CC(=O)O)c2cc(F)ccc2/C1=C\c1ccc(S(C)(=O)=O)cc1 | 2.34% | 
35 | Oc1ccc(C(O)CNCCCCCCNCC(O)c2ccc(O)c(O)c2)cc1O (stereo not given) | -3.8% | 
36 | CN1CCC[C@@H]1Cc1c[nH]c2ccc(CCS(=O)(=O)c3ccccc3)cc12 | 9.12% | 
37 | CC(C)(O)c1ccccc1CC[C@@H](SCC1(CC(=O)O)CC1)c1cccc(/C=C/c2ccc3ccc(Cl)cc3n2)c1 | 0.335% | 
38 | NC(CSCC(=O)O)C(=O)O (stereo not given) | 14.9% | 
39 | CCCCC/C(C=O)=C\c1ccccc1 | 2.21% | 
40 | CC1CC(OC(=O)C(O)c2ccccc2)CC(C)(C)N1C (stereo not given) | 12.5% | 

From PubChem BioAssay (NCATS)
